In PubChem BioAssay (NCI):
This is part of a sample that, as a whole, favours compounds with a hit. Of some 79,000 tested, about 15% had one in any assay. Calls of active or inactive are those of the source. No stated cut-off is given here; in the data, active means growth inhibition above about 70%; inactive means the rest.

Tests used:
[1] = NCI Yeast Anticancer Drug Screen. Data for the sgs1 strain (AID 173);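 further: 0% = growth of vehicle-only control cultures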; conditions: S. cerevisiae sgs1 mutant, active compounds read high
Method in brief: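 Strain with an altered DNA repair or cell cycle pathway exposed to compound. Growth then measured. Value = inhibition versus vehicle control.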

[2] = NCI Yeast Anticancer Drug Screen. Data for the rad18 strain (AID 177); conditions: S. cerevisiae rad18 mutant growth inhibition, active compounds read high
Method in brief: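 DNA-repair-defective yeast; compound treatment; growth inhibition scored against vehicle.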

[3] = NCI Yeast Anticancer Drug Screen. Data for the wt1 strain (AID 149);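 further: 0% = growth of vehicle-treated wt1 cultures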; conditions: S. cerevisiae wt1 strain (SPY 50644) growth inhibition, active compounds read high
Method in brief: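 Measured: growth of wt1 yeast under compound versus vehicle treatment, reported as inhibition.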

[4] = NCI Yeast Anticancer Drug Screen. Data for the rad50EPP+ strain (AID 151);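 further: 0% = growth of vehicle-treated control cultures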; conditions: S. cerevisiae rad50 mutant strain, active compounds read high
Method in brief: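 Measured: growth inhibition of rad50EPP+ yeast. Reference: vehicle-treated controls. Screen uses strains with defined genetic alterations in DNA damage repair or cell cycle control.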

[5] = NCI Yeast Anticancer Drug Screen. Data for the mgt1 strain (AID 153); conditions: S. cerevisiae mgt1 mutant growth inhibition, active compounds read high
Method in brief: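 Compounds were applied to mgt1 mutant yeast, and growth was then compared against vehicle-treated control cultures to give percent inhibition.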

[6] = NCI Yeast Anticancer Drug Screen. Data for the rad50 strain (AID 155);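 further: 0% = growth of vehicle-only cultures of the same strain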; conditions: S. cerevisiae rad50 strain growth inhibition, active compounds read high
Method in brief: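 Growth of the mutant yeast was measured after compound exposure and referenced to vehicle-treated cultures.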

[7] = NCI Yeast Anticancer Drug Screen. Data for the mec2-1 strain (AID 157); conditions: S. cerevisiae mec2-1 strain, active compounds read high
Method in brief: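 Compounds were applied to mec2-1 yeast cells. Their growth was then compared with that of vehicle-treated cultures to give growth inhibition.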

[8] = NCI Yeast Anticancer Drug Screen. Data for the rad14 strain (AID 159);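 further: 0% = growth of vehicle-treated control cultures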; conditions: S. cerevisiae rad14 strain growth inhibition, active compounds read high
Method in brief: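 Here, inhibition of yeast growth was measured after compound exposure, using a strain with a genetic defect in DNA damage repair and vehicle-treated cultures as the reference.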

[9] = NCI Yeast Anticancer Drug Screen. Data for the sgs1 mgt1 strain (AID 161);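 further: 0% = growth of cultures given vehicle only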; conditions: S. cerevisiae sgs1 mgt1 strain, active compounds read high
Method in brief: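 This yeast growth screen uses a strain with defined DNA-repair lesions; compound-treated growth is compared with vehicle-treated growth.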

[10] = NCI Yeast Anticancer Drug Screen. Data for the CLN2oe strain (AID 163);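 further: 0% = growth of vehicle-only control cultures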; conditions: S. cerevisiae CLN2oe strain, active compounds read high
Method in brief: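 Cells of an engineered yeast line with disturbed cell-cycle regulation are treated with compound. Inhibition of growth is then calculated relative to the vehicle-treated reference.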

[11] = NCI Yeast Anticancer Drug Screen. Data for the cln2 rad14 strain (AID 165);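 further: 0% = growth equal to vehicle treated cultures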; conditions: S. cerevisiae cln2 rad14 strain, active compounds read high
Method in brief: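 Strain: cln2 rad14 yeast, altered in cell cycle control and DNA damage repair. Read-out: growth inhibition vs vehicle.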

[12] = NCI Yeast Anticancer Drug Screen. Data for the bub3 strain (AID 167); conditions: S. cerevisiae bub3 mutant strain, active compounds read high
Method in brief: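 Whole-cell yeast assay. The mutant strain was incubated with compounds, and growth inhibition was determined by comparison with vehicle-treated cells.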

[13] = NCI Yeast Anticancer Drug Screen. Data for the wt2 strain (AID 169);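 further: 0% = growth of vehicle-treated yeast cultures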; conditions: S. cerevisiae wt2 strain growth inhibition, active compounds read high
Method in brief: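 Growth of compound-treated yeast is measured and expressed as inhibition relative to vehicle-only controls.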

[14] = NCI Yeast Anticancer Drug Screen. Data for the mlh1 strain (AID 171);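 further: 0% = growth of vehicle-treated control cultures of the same strain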; conditions: S. cerevisiae mlh1 strain growth inhibition, active compounds read high
Method in brief: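 Test agents were incubated with yeast bearing a defined DNA damage repair or cell cycle control alteration; values are growth inhibition normalised to vehicle-treated cultures.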

[15] = NCI Yeast Anticancer Drug Screen. Data for the mlh1 rad18 strain (AID 175); conditions: S. cerevisiae mlh1 rad18 strain growth inhibition, active compounds read high
Method in brief: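 A repair-deficient yeast strain is exposed to test compound, and growth is scored relative to vehicle-treated controls.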

[16] = at 5.0 µM (retest, dose inferred, filed as 0.5)
[17] = at 50.0 µM (retest, dose inferred, filed as 5.0)

Measured: growth inhibition

CC1CC(C)CC(C)C(O)/C(C#N)=C/C=C/CC(C2CCCC2C(=O)O)OC(=O)CC(O)C(C)C1 (stereo unspecified)
active: [1]; at 1.2 µM 95% | [1]; at 3.7 µM 97% | [1]; at 11.0 µM 98% | [1]; at 33.0 µM 97% | [1]; at 100.0 µM 97% | [2]; at 1.2 µM 96% | [2]; at 3.7 µM 97% | [2]; at 11.0 µM 98% | [2]; at 33.0 µM 97% | [2]; at 100.0 µM 97%

CCN(CCCl)CCCCNc1c2ccccc2nc2ccc(OC)cc12
active: [3]; at 33.0 µM 74% | [3]; at 100.0 µM 95% | [4]; at 33.0 µM 77% | [4]; at 100.0 µM 90% | [5]; at 33.0 µM 86% | [5]; at 100.0 µM 97% | [6]; at 11.0 µM 84% | [6]; at 33.0 µM 91% | [6]; at 50.0 µM 85.8% | [6]; at 100.0 µM 95% | [7]; at 33.0 µM 94% | [7]; at 50.0 µM 74.2% | [7]; at 100.0 µM 97% | [8]; at 11.0 µM 80% | [8]; at 33.0 µM 95% | [8]; at 100.0 µM 98% | [9]; at 50.0 µM 72.1% | [10]; at 33.0 µM 78% | [10]; at 100.0 µM 95% | [11]; at 50.0 µM 77.9% | [12]; at 33.0 µM 82% | [12]; at 100.0 µM 94% | [13]; at 33.0 µM 82% | [13]; at 100.0 µM 95% | [14]; at 33.0 µM 70% | [14]; at 100.0 µM 96% | [1]; at 11.0 µM 82% | [1]; at 33.0 µM 90% | [1]; at 100.0 µM 96% | [2]; at 3.7 µM 80% | [2]; at 11.0 µM 90% | [2]; at 33.0 µM 94% | [2]; at 100.0 µM 95%
inactive: [3]; at 1.2 µM 3% | [3]; at 3.7 µM 8% | [3]; at 11.0 µM 32% | [4]; at 1.2 µM 18% | [4]; at 3.7 µM 39% | [4]; at 11.0 µM 63% | [5]; at 1.2 µM 9% | [5]; at 3.7 µM 14% | [5]; at 11.0 µM 42% | [6]; at 1.2 µM 38% | [6]; at 3.7 µM 64% | [6]; [16] 46% | [6]; [17] 46% | [7]; at 1.2 µM 9% | [7]; at 3.7 µM 18% | [7]; [16] 26% | [7]; at 11.0 µM 48% | [7]; [17] 26% | [8]; at 1.2 µM 4% | [8]; at 3.7 µM 17% | [9]; [16] 60% | [9]; [17] 60% | [10]; at 1.2 µM 8% | [10]; at 3.7 µM 33% | [10]; at 11.0 µM 57% | [11]; [16] 24% | [11]; [17] 24% | [12]; at 1.2 µM -21% | [12]; at 3.7 µM -14% | [12]; [16] -15% | [12]; at 11.0 µM 38% | [12]; [17] -15% | [12]; at 50.0 µM 60.9% | [13]; at 1.2 µM 4% | [13]; at 3.7 µM 13% | [13]; at 11.0 µM 38% | [14]; at 1.2 µM 4% | [14]; at 3.7 µM 16% | [14]; at 11.0 µM 51% | [1]; at 1.2 µM 46% | [1]; at 3.7 µM 69% | [15]; [16] 18% | [15]; [17] 18% | [15]; at 50.0 µM 69.5% | [2]; at 1.2 µM 66%

Nc1nc(-c2ccccc2)c(-c2ccccc2)[se]1
inactive: [3]; at 1.2 µM -2% | [3]; at 3.7 µM -1% | [3]; at 11.0 µM -1% | [3]; at 33.0 µM -2% | [3]; at 100.0 µM 3% | [4]; at 1.2 µM -1% | [4]; at 3.7 µM 7% | [4]; at 11.0 µM 9% | [4]; at 33.0 µM 18% | [4]; at 100.0 µM 25% | [5]; at 1.2 µM -3% | [5]; at 3.7 µM 1% | [5]; at 11.0 µM 0% | [5]; at 33.0 µM 2% | [5]; at 100.0 µM 12% | [6]; at 1.2 µM 7% | [6]; at 3.7 µM 4% | [6]; [16] 7% | [6]; at 11.0 µM 5% | [6]; at 33.0 µM 16% | [6]; [17] 10% | [6]; at 50.0 µM 51.1% | [6]; at 100.0 µM 32% | [7]; at 1.2 µM -1% | [7]; at 3.7 µM 1% | [7]; [16] 11% | [7]; at 11.0 µM 0% | [7]; at 33.0 µM 3% | [7]; [17] 10% | [7]; at 50.0 µM 22.9% | [7]; at 100.0 µM 7% | [8]; at 1.2 µM 5% | [8]; at 3.7 µM 3% | [8]; at 11.0 µM 4% | [8]; at 33.0 µM 13% | [8]; at 100.0 µM 28% | [9]; [16] 10% | [9]; [17] 23% | [10]; at 1.2 µM 3% | [10]; at 3.7 µM -1% | [10]; at 11.0 µM 3% | [10]; at 33.0 µM 8% | [10]; at 100.0 µM 15% | [11]; [16] 11% | [11]; [17] 2% | [11]; at 50.0 µM -11.8% | [12]; at 1.2 µM -2% | [12]; at 3.7 µM -2% | [12]; [16] 3% | [12]; at 11.0 µM -3% | [12]; at 33.0 µM 3% | [12]; [17] 1% | [12]; at 50.0 µM 41.3% | [12]; at 100.0 µM 5% | [13]; at 1.2 µM -10% | [13]; at 3.7 µM -9% | [13]; at 11.0 µM -14% | [13]; at 33.0 µM -9% | [13]; at 100.0 µM -10% | [14]; at 1.2 µM 0% | [14]; at 3.7 µM 2% | [14]; at 11.0 µM 0% | [14]; at 33.0 µM 6% | [14]; at 100.0 µM 17% | [1]; at 1.2 µM -18% | [1]; at 3.7 µM 7% | [1]; at 11.0 µM 11% | [1]; at 33.0 µM 6% | [1]; at 100.0 µM 32% | [15]; [16] 6% | [15]; [17] 10% | [15]; at 50.0 µM 62.5% | [2]; at 1.2 µM 5% | [2]; at 3.7 µM 8% | [2]; at 11.0 µM 6% | [2]; at 33.0 µM 15% | [2]; at 100.0 µM 51%
active: [9]; at 50.0 µM 86.2%
